Only some compounds are listed: those with a hit (about 2.3% of all), similar ones and a draw of the others.
ERK AVP block: vasopressin-driven ERK pathway inhibition | actives 0.99% (n = 72,000) | AID 995 | HEK293-V1b, vasopressin-stimulated pERK AlphaScreen | Potency, µM (highest dose often 57.5 µM), without a hit: top-dose activity, negative = inhibition, most hits filed as inhibitors; also: % is scaled to controls: 0 for no effect and ±100 for the full control effect; nearly all actives have a fitted effect of over 55% in size
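qHTS, compounds titrated on V1b-expressing HEK293 cells. Preincubation 30 min at 37C, vasopressin 25 nM for 5 min, lysis 10 min, bead incubation 5 hr at room temperature.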
Peg3 imprint: induces erasure of genomic imprints in mouse ES cells | mouse ES Peg3-LacZ reporter, beta-gal luminescence, 40 h | Potency, µM (doses to about 60.7 µM), without a hit: at the top dose activity change, positive = activation, most hits filed as activators | actives 0.02% (n = 110,000) | AID 1948
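Gelatin-coated wells received 300 freshly trypsinized female ES cells with a Peg3LacZ-Neo reporter on the maternal allele, then incubated 40 hours at 37C. BetaGlo was added for 5 minutes at room temperature before a single luminescence read.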
p53ts 32C tox: cytotoxicity in p53ts cells at permissive temperature; H1299-p53A138V at 32C, ATP luminescence viability, 24 h; actives 0.93% (n = 130,000); Potency, µM (top dose mostly 46.1 µM), without a hit: at the highest dose activity change, negative = cytotoxicity, usual class: cytotoxic;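 also: 0% = DMSO and -100% = full killing by reference compound; nearly all actives have a fitted effect of over 55% in size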
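Viability by ATPlite luminescence after 24 h compound treatment (up to 46 uM) at the permissive 32C. Cells are H1299 carrying p53 A138V. Scale runs from DMSO basal to 100 uM tamoxifen as full kill; AC50 from Hill fits.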
p53ts 39C tox: kills p53ts cells at the nonpermissive temperature; H1299-p53A138V viability at 39C, ATP luminescence, 24 h; Potency, µM (doses to about 46.1 µM), inactives show top-dose activity change, negative = cell killing, most hits filed as cytotoxic; actives 1.5% (n = 130,000); AID 902; also: % is scaled to controls: 0 for no effect and ±100 for the full control effect; nearly all actives have a fitted effect of over 55% in size
IkB signaling: IkB pathway inhibition in ABC-DLBCL cells; actives 0.04% (n = 110,000); ABC-DLBCL IkBa-CBG/CBR dual luciferase ratio, 4 h; response scale: scaled: untreated 0%, proteasome inhibitor 100%; AID 445; Potency, µM (titrated, usually from 57.1 µM), for the others: at the top dose IkBa stabilization activation; active = well fitted curve in the direction sought with a large enough effect in the signal ratio, not every such curve was filed as active; inconclusive = small, poorly fitted or top-dose-only effect, or a change in a side signal; the % refers to the signal ratio;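 also: the direction sought is a rising ratio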
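Luminescence ratio of IκBα-fused green versus native red beetle luciferase in OCI-Ly3 cells, 4 h post-doxycycline with compound; red signal alone, scaled from basal (0%) to zero light (-100%), flagged nonspecific or cytotoxic effects.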
Numbers without * were called inactive; ? = inconclusive; · = no result shown; [ ] = dose if it differs, or a comment. Unless noted, calls follow the shape of the dose curve; as a rule, active = well fitted curve in the direction sought with a large enough effect; inconclusive = small, poorly fitted or top-dose-only effect, or another doubt; inactive = no such curve, though single readings can be large; an effect the other way counts as inactive or inconclusive. Potency is read from the fitted curve at half-maximal effect.

SMILES	ERK AVP block	Peg3 imprint	p53ts 32C tox	p53ts 39C tox	IkB signaling
CCOc1ccc(C(=O)Nc2cc(C)on2)cc1	11%	-81%	2.5µM*	3.2µM*	-1%
CCNc1c(C(=O)O)ccc2c1C(=O)c1ccccc1C2=O	·	·	·	-1%	·
COc1ccc2c(c1)Cc1sc(NC(=O)c3cccc(C)c3)nc1-2	·	-6%[10.9 µM]	4%	-10%	?
CC(C)CNc1nc2ncnc(N)c2[nH]1	-14%[11.5 µM]	4%[10.9 µM]	-1%[9.22 µM]	10%[9.22 µM]	-2%[11.4 µM]
COc1ccc(CNC(=O)CSc2nnc(C)c3c(C)n(-c4ccccc4)nc23)c(OC)c1	·	-4%[10.9 µM]	14%	13µM*	?
CC1=C(\C=C/C(C)=C/C=C\C(C)=C\C(=O)O)C(C)(C)CCC1	-8%	-22%	22%	5%	?
Cc1cccc(OCC(=O)NCCc2nc3ccccc3[nH]2)c1C	·	-6%[10.9 µM]	-5%	0%	3%
O=c1cc(-c2cccc(O)c2)oc2c(O)c(O)ccc12	?	-14%	?	25µM*	2%[11.4 µM]
O=C(NCCN1CCOCC1)c1cc2c(=O)n3ccccc3nc2n1Cc1ccccc1	21%	-12%	0%	19%	-1%
CCC(=O)Nc1ccc(NC(=O)c2ccccn2)cn1	?	-73%	?	?	?
Cn1c(/C(C#N)=C/c2ccccc2Br)nc2ccccc21	·	-14%[10.9 µM]	10µM*	?	?
Nc1nc(-c2nc3ccccc3[nH]2)cs1	-3%	-82%	16µM*	13µM*	?
O=c1c2c(nc3c(-c4ccc(Cl)cc4)c[nH]n13)CCCC2	11%	-9%	-16%	20µM*	?
O=C(CC1(O)C(=O)N(Cc2ccccc2)c2ccccc21)c1ccncc1 (stereo not drawn)	-28%	-21%	3%	-11%	0%
COc1ccc(NC(=O)Nc2ccccc2OCc2cc(=O)n3ccccc3n2)c(OC)c1	·	7%[10.9 µM]	?	16µM*	-2%
COc1cccc(/C=C/C(=O)Nc2ccc3nc(N4CCN(C)CC4)cc(C)c3c2)c1OC	·	2%[10.9 µM]	?	13µM*	?
CC(C)c1ccc(Nc2c(-c3ccccn3)nc3ccccn23)cc1	·	-20%[10.9 µM]	-21%	16µM*	?
COc1cccc(-c2cc(N(C)Cc3ccco3)ncn2)c1	-6%	-84%	?	13µM*	-1%[11.4 µM]
CC(=O)Nc1ccc(S(=O)(=O)Nc2cccc(-c3ccc(N4CCC(C)CC4)nn3)c2)cc1	·	-10%[10.9 µM]	2.5µM*	3.5µM*	?
CC(=O)NCCNc1ncncc1-c1ccc(N(C)C)cc1	-20%	-1%	9%	-9%	0%[11.4 µM]
CCc1ccc2oc(-c3cc(N)ccc3Cl)nc2c1	3%	-76%	?	10µM*	?
COC(=O)/C=C\c1cc(O)ccc1O	-23%	-91%	?	?	?
O=C(CCS(=O)(=O)c1nc(-c2ccc3c(c2)OCO3)cc(C(F)(F)F)n1)Nc1ccc(Br)cc1	·	-10%[10.9 µM]	?	3.2µM*	?
COc1ccc2c(=O)c(-c3ccccc3)coc2c1	31%	-59%	?	5µM*	·
C/C(=N\NC(=O)c1ccncc1)c1ccc2ccccc2c1O	7%[11.5 µM]	-37%[10.9 µM]	?	2µM*	-1%[11.4 µM]
SMILES	ERK AVP block	Peg3 imprint	p53ts 32C tox	p53ts 39C tox	IkB signaling
COc1ccc(OC)c(CCNC(=O)Cn2ncc3c([nH]c4ccccc43)c2=O)c1	·	·	-5%	·	·
CCOc1ccc(NC(=O)CSc2oc(-c3ccc(C)cc3)nc2S(=O)(=O)c2ccc(C)cc2)cc1	·	-41%[10.9 µM]	13µM*	0.79µM*	-1%
COc1cccc(-c2cc(NCc3cccc(C)c3)ncn2)c1	?	-13%	-8%	-26%	1%[11.4 µM]
C=C/C(C)=C/[C@]1(C)SC(=O)C(C)=C1O	18%	·	6%	22%	1%
O=S1(=O)Nc2c(ccc3cccnc23)-c2ccccc21	21%	-32%	16%	-18%	0.79µM*
COc1ccc(Cn2nnc3c(=O)[nH]c(C4CCCN(C(=O)c5ccccc5)C4)nc32)cc1 (stereo not drawn)	-27%	-9%	1%	?	-3%
Cc1cccc(N2CCN(c3ncnc4onc(C)c34)CC2C)c1 (stereo not drawn)	·	-12%[10.9 µM]	?	20µM*	?
COc1cccc(C2=CC(c3ccccc3F)n3c(nc4ccccc43)N2)c1 (stereo not drawn)	·	-15%[10.9 µM]	16µM*	10µM*	?
Cc1cc(OCCCSc2nc(-c3ccc(C(C)(C)C)cc3)nc3cc(=O)[nH]n23)ccc1Cl	·	-10%[10.9 µM]	30%	16µM*	4%
C=CCn1c2ccccc2c2nnc(SCN3C(=O)c4ccccc4C3=O)nc21	16%	-17%	4%	10%	?
Cc1ccc(-c2[nH]nc3c2C(c2cccnc2)C(C#N)=C(N)O3)cc1 (stereo not drawn)	13µM*	23%	-7%	-9%	5%
CCOC(=O)CSc1nc2c(c(=O)n1-c1ccc(OCC)cc1)SCC2	4%	-7%	10%	-3%	0%
COc1cc(C2CC(=O)c3c([nH]c(C(=O)OCCOC(C)C)c3C)C2)cc(OC)c1OC (stereo not drawn)	4µM*	-25%	?	?	?
O=C(C1CCN(S(=O)(=O)c2cccc3cccnc23)CC1)N1CCN(c2ccccn2)CC1	6%	-11%	-7%	-16%	0%
CC(C)(CO[C@H]1C[C@H]2CC[C@@]1(C)C2(C)C)[N+](=O)[O-]	8%[11.5 µM]	-9%[10.9 µM]	-5%[9.22 µM]	5%[9.22 µM]	1%[11.4 µM]
Cc1cccc(CSc2ncc(Cl)c(C(=O)Nc3nnc(C)s3)n2)c1	·	-11%[10.9 µM]	2%	-16%	9%
Nc1nc(CN2CCN(c3cccc(Cl)c3)CC2)nc(N2CCCc3ccccc32)n1	6.3µM*	0%	-20%	-24%	?
O=Nc1ccc(NO)cc1	7%	-4%	11%[1.84 µM]	7%	0%
CC(N)(Cc1ccc(O)c(O)c1)C(=O)O (stereo not drawn)	·	2%	·	·	·
Cc1cccc(Cn2nnc3c(=O)[nH]c(C4CCCN(C(=O)c5ccc(C(C)(C)C)cc5)C4)nc32)c1 (stereo not drawn)	·	-7%[10.9 µM]	?	25µM*	-1%
CCOc1ccc(-c2cc(CCCC(=O)Nc3cc(OC)ccc3OC)no2)cc1	14%	-8%	3%	-6%	?
O=C(Cn1c(=O)n(-c2ccccc2)c(=O)c2ccc(C(=O)NCc3ccc4c(c3)OCO4)cc21)Nc1ccc(Br)cc1F	·	-14%[10.9 µM]	-15%	13µM*	2%
Cc1ccc(OCCCn2c(CCNC(=O)C3CCCCC3)nc3ccccc32)c(C)c1	·	-12%[10.9 µM]	4%	?	?
